Experimental data published in PubChem BioAssay AID1851 (National Center for Advancing Translational Sciences (NCATS), 2009).
Hit rate of the full screen: of about 16,000 compounds, about 5,800 (36%) were called active. Another 23% or so got no clear call; they are omitted. The list shows a part of the results. A number with no mark means an inactive call. The call rests on the fitted dose curve; in most records, active means well fitted curve in the direction sought with a large enough effect; inconclusive means small, poorly fitted or top-dose-only effect, or effect the other way; inactive means no such curve, though single readings can be large or run the other way.

Target: Cytochrome P450 2C19 (Homo sapiens) (UniProt P33261)
Test: Cytochrome panel assay with activity outcomes
Conditions: recombinant CYP, pro-luciferin dealkylation, luminescence, p450-cyp2c19; series mostly up to 57.1 µM
On the % scale 0 is the no-effect control and ±100 the full control effect.

Cytochrome P450 2C19 (Homo sapiens), sequence (P33261 whole entry, looked up): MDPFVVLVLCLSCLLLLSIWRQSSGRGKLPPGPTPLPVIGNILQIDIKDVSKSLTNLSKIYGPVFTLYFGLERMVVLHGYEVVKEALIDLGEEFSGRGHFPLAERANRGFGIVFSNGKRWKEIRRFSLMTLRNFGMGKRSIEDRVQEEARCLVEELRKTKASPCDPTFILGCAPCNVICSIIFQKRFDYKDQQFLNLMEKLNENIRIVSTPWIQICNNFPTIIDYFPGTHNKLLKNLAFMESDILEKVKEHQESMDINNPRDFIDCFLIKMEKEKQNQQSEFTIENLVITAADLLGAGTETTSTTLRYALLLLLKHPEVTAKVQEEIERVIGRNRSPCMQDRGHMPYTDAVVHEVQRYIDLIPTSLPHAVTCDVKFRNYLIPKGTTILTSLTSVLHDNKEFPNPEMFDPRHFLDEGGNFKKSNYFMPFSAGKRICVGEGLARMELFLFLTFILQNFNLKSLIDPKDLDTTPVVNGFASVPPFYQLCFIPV

Q: With `CCOC(=O)N/N=C/c1ccc(C)o1` as the molecule, how does the AC50 read?
A: inactive

Q: Which AC50 does the source give for `Cn1c(=O)n(CC#N)c2ccccc21` here?
A: inactive

Q: Which AC50 does the source give for `CCOC(=O)c1c(NC(=O)CSc2nnc(C)s2)sc2c1CCCCC2` here?
A: 2.24 µM (active)

Q: Which AC50 does the source give for `CCN(CC)CCNC(=O)c1cc(Cl)c(N)cc1OC` here?
A: inactive

Q: How did the AC50 turn out when `COC(=O)c1ccc(NC(=O)c2ccccc2NS(=O)(=O)c2ccccc2)cc1` was run?
A: 3.98 µM (active)

Q: Which AC50 does the source give for `CC(C)N1CCC(=NNC(=O)c2ccc(Br)o2)CC1` here?
A: inactive

Q: With `CC(Cc1ccccc1)C(=O)NCc1ccccn1` (stereo not drawn) as the molecule, how does the AC50 read?
A: inactive

Q: Which AC50 does the source give for `COc1ccccc1CN1CC[C@@]2(CCCN(S(=O)(=O)c3ccccc3)C2)C1` here?
A: inactive

Q: Which AC50 does the source give for `CC(C)NCCCOc1ccc(Cl)cc1Br` here?
A: 8.91 µM (active)

Q: Which AC50 does the source give for `Cn1ccc2cc3c(cc21)CCN3C(=O)Nc1cccnc1` here?
A: inactive

Q: How did the AC50 turn out when `COc1ccc(-n2c(-c3ccccc3)nc(=S)c3c2CCCC3)cc1` was run?
A: inactive

Q: How did the activity, negative = inhibition turn out when `COc1c(O)cc2c(c1O)[C@@H]1O[C@@H](CO)[C@@H](O)[C@@H](O)[C@@H]1OC2=O` was run?
A: 32.9% [at 25.6 µM]

Q: How did the AC50 turn out when `COc1ccccc1C1(CC(=O)Nc2nccs2)CCOC(C(C)C)C1` (stereo not drawn) was run?
A: 1.58 µM (active)

Q: `CC(C)=CCC1=C(OCC(=O)O)C(=O)c2ccccc2C1=O` was tested. Which AC50 did it give?
A: 1.26 µM (active)

Q: With `Cc1ccc(S(=O)(=O)CCCS(=O)(=O)c2ccc(C)cc2)cc1` as the molecule, how does the AC50 read?
A: 10 µM (active)

Q: With `OC(COCc1ccccc1)Cn1cnc2ccccc21` (stereo not drawn) as the molecule, how does the AC50 read?
A: 14.1 µM (active)

Q: `CCOC(=O)C(/C(N)=N/C(=O)Nc1ccccc1)=C(\C)O` was tested. Which AC50 did it give?
A: 17.8 µM (active)

Q: `CCSc1ncnc2c1sc1nc(-c3ccco3)c3c(c12)CC(C)(C)OC3` was tested. Which AC50 did it give?
A: inactive

Q: For `Cc1ccccc1-c1nccc(NCc2cccs2)n1`, which AC50 is on record?
A: 3.98 µM (active)

Q: How did the AC50 turn out when `COCCNc1nc(-c2ccccc2OC)nc2ccccc12` was run?
A: inactive

Q: For `COC(=O)N1CCC2(CC1)CCN(c1ncccn1)CC2`, which AC50 is on record?
A: inactive

Q: Which AC50 does the source give for `Fc1ccc(C2=Nn3c(Cc4ccccc4F)nnc3SC2)cc1` here?
A: 3.98 µM (active)

Q: For `Cc1ccc(S(=O)(=O)N(C)c2cc(S(=O)(=O)N3CCC(C)CC3)c(C)cc2C)cc1`, which AC50 is on record?
A: 3.16 µM (active)

Q: With `CC(=O)N1N=C(c2cccc([N+](=O)[O-])c2)OC1c1ccccc1Cl` (stereo not drawn) as the molecule, how does the AC50 read?
A: 2.82 µM (active)

Q: For `Cc1ccc(-n2nnnc2Sc2nc([N+](=O)[O-])nn2C)cc1C`, which AC50 is on record?
A: 3.98 µM (active)

Q: How did the AC50 turn out when `CC(=O)O[C@]1(C(C)=O)CC[C@@H]2[C@@H]3C=C(Cl)C4=CC(=O)[C@H]5C[C@@H]5[C@]4(C)[C@H]3CC[C@]21C` was run?
A: inactive

Q: For `Cc1ccccc1-c1cc(NCc2cccnc2)ncn1`, which AC50 is on record?
A: 10 µM (active)

Q: How did the AC50 turn out when `N#C/C(=C/c1cccc(C(F)(F)F)c1)c1nc(CCN2C(=O)c3ccccc3C2=O)cs1` was run?
A: 3.16 µM (active)

Q: Which AC50 does the source give for `COc1ccc(OC)c2[nH]c(=O)c(CCNC(=O)COc3ccccc3)cc12` here?
A: 14.1 µM (active)

Q: For `O=C(c1ccccc1)c1ccc2n1CC[C@H]2C(=O)O`, which AC50 is on record?
A: inactive

Q: Which AC50 does the source give for `CN1C(C(=O)Nc2ccccn2)=C(O)c2sccc2S1(=O)=O` here?
A: inactive

Q: Which AC50 does the source give for `Cc1ccc(S(=O)(=O)Nc2nc3ccccc3nc2N2CCc3ccccc3C2)cc1` here?
A: 5.01 µM (active)

Q: How did the AC50 turn out when `CN(C)c1ccc(-c2nc(-n3ccnc3)c3ccccc3n2)cc1` was run?
A: 2.51 µM (active)

Q: For `CCc1c(O)c2c(c(O)c1C(C)=O)C(=O)c1c(cc(O)c(C(=O)O)c1C(=O)O)C2=O`, which activity, negative = inhibition is on record?
A: -9.38% [at 11.4 µM]

Q: `O=C(NC(=S)NNC(=O)c1cccs1)c1ccco1` was tested. Which AC50 did it give?
A: inactive

Q: Which activity, negative = inhibition does the source give for `CCN1C(=O)[C@H]2[C@H]3[C@H](O)[C@H](O)C/C(=N/O[C@@H](C)c4cc(-c5c(C)cc(C)cc5C)no4)[C@@H]3CC[C@@H]2C1=O` here?
A: -26.1% [at 11.4 µM]

Q: How did the AC50 turn out when `Nc1nc2ncc(CNc3ccc(C(=O)N[C@@H](CCC(=O)O)C(=O)O)cc3)nc2c(=O)[nH]1` was run?
A: inactive

Q: `CCn1c(CNC(=O)COc2ccc(C(C)C)cc2)nnc1SCC(=O)Nc1cc(F)ccc1C` was tested. Which AC50 did it give?
A: 28.2 µM (active)

Q: Which AC50 does the source give for `CCCCNC(=O)NS(=O)(=O)c1ccc(C)cc1` here?
A: inactive

Q: For `N=C1CCC[C@@H]1C(=S)SCCC(N)=O`, which activity, negative = inhibition is on record?
A: -14.4% [at 11.4 µM]

Q: With `Cc1cc2c(nc1C)CCCN2C[C@@H](O)CN1CCN(C)CC1` as the molecule, how does the activity, negative = inhibition read?
A: 4.3% [at 11.4 µM]

Q: How did the activity, negative = inhibition turn out when `O=C(O)[C@@H](Cc1c[nH]c2ccccc12)C(=O)NO` was run?
A: 84.7% [at 11.4 µM]

Q: `COc1ccc(Nc2ncc3nc(-c4cccs4)c(=O)n(Cc4cccc(OC)c4)c3n2)cc1` was tested. Which AC50 did it give?
A: inactive

Q: With `O=S1(=O)C=C(SCc2cccc(Cl)c2)Nc2ccccc21` as the molecule, how does the AC50 read?
A: 0.891 µM (active)

Q: Which AC50 does the source give for `CC(=O)c1cc(CC=C(C)C)c(O)cc1O` here?
A: 2.82 µM (active)

Q: How did the AC50 turn out when `CN(Cc1ccco1)c1ncnc2ccc(-c3ccccc3Cl)cc12` was run?
A: 3.16 µM (active)

Q: How did the AC50 turn out when `O=C(NCc1ccccc1)c1ccc2c(c1)C(=O)N(CC1CCCO1)C2=O` (stereo not drawn) was run?
A: inactive

Q: For `CC(C)=NO[C@@H](C)CN1CCCCc2nc(C)c(C)cc21`, which activity, negative = inhibition is on record?
A: -14.1% [at 11.4 µM]

Q: Which activity, negative = inhibition does the source give for `O=C(O)C[C@H]1OCC=C2C[N@@+]3([O-])CC[C@]45c6ccccc6N[C@@H]4[C@@H]1[C@H]2C[C@H]53` here?
A: 13.9% [at 11.4 µM]

Q: How did the AC50 turn out when `COc1ccc(CC(=S)N2CCOCC2)cc1OC` was run?
A: 10 µM (active)

Q: For `Cc1cc(=O)oc(C)c1C(=O)NCCCN1CCN(c2ccc(F)cc2)CC1`, which AC50 is on record?
A: inactive

Q: For `CC(C)(C)N1C(=O)[C@@H]2[C@H]3C(=CC[C@H]2C1=O)C(=O)[C@H]1O[C@H]1[C@H]3O`, which activity, negative = inhibition is on record?
A: 18.8% [at 11.4 µM]

Q: `Nc1ccc(S(=O)(=O)Nc2ccc(Cl)nn2)cc1` was tested. Which AC50 did it give?
A: inactive

Q: Which AC50 does the source give for `COC(=O)c1c(-c2ccc3ccccc3c2)csc1NC(=O)Cc1ccc(OC)c(OC)c1` here?
A: 1.41 µM (active)

Q: `COc1cc2nc(N(C)CCCNC(=O)[C@@H]3CCCO3)nc(N)c2cc1OC` was tested. Which AC50 did it give?
A: inactive

Q: Which AC50 does the source give for `O=C1N=C(N2CCC(Cc3ccccc3)CC2)S/C1=C/c1cn[nH]c1-c1ccccc1` here?
A: 3.55 µM (active)

Q: `CN(C)c1ccc(-c2ccc3ncnc(-n4ccnc4)c3c2)cc1` was tested. Which AC50 did it give?
A: 10 µM (active)

Q: With `Cn1c(CCNC(=O)c2ccccc2Cl)n[nH]c1=S` as the molecule, how does the AC50 read?
A: inactive

Q: `Cc1ccc(C(=O)COC(=O)c2ccccc2N2C(=O)C3C4CCC(C4)C3C2=O)cc1C` (stereo not drawn) was tested. Which AC50 did it give?
A: 14.1 µM (active)

Q: With `N[C@@H]1CONC1=O` as the molecule, how does the AC50 read?
A: inactive

Q: For `O=C(O)c1cc(=O)c2ccc(Cl)cc2[nH]1`, which AC50 is on record?
A: inactive

Q: Which AC50 does the source give for `O=C(c1cccc(F)c1)N1CCC2(CCN(Cc3ccccc3)CC2)CC1` here?
A: inactive

Q: `COC(=O)[C@H](CCSC)NC(=O)C/C=C\[C@@H](C)[C@@H](CO)OC` was tested. Which activity, negative = inhibition did it give?
A: -1.07% [at 11.4 µM]
